Compounds without any hit were thinned out: in the full panel of roughly 83,000, 20% have a hit.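 Interpretation: 100, growth as untreated; towards 0, rising growth inhibition; 0, no net growth; 0 to -100, cell death. Compounds scoring below 10 were considered active.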 Values without a mark were called inactive. The source made the active and inactive calls.
Legend:
Experiment in all cases: NCI-60 one-dose screen, 48 h (100 = growth as untreated, 0 = no growth, -100 = all killed)
Details in all cases: 10 µM unless noted
[1] = tested on: SR leukemia
[2] = tested on: RPMI-8226 leukemia
[3] = tested on: OVCAR-8 ovarian
[4] = tested on: OVCAR-5 ovarian
[5] = tested on: OVCAR-4 ovarian
[6] = tested on: SK-OV-3 ovarian
[7] = tested on: IGROV1 ovarian
[8] = tested on: OVCAR-3 ovarian
[9] = tested on: HS 578T breast
[10] = tested on: NCI/ADR-RES ovarian
[11] = tested on: T-47D breast
[12] = tested on: BT-549 breast
[13] = tested on: MDA-MB-435 melanoma
[14] = tested on: SW-620 colon
[15] = tested on: MCF7 breast
[16] = tested on: HCC-2998 colon
[17] = tested on: KM12 colon
[18] = tested on: HCT-116 colon

Structure (SMILES) | growth [1] | growth [2] | growth [3] | growth [4] | growth [5] | growth [6] | growth [7] | growth [8] | growth [9] | growth [10] | growth [11] | growth [12] | growth [13] | growth [14] | growth [15] | growth [16] | growth [17] | growth [18]
O=C(c1c[nH]c2ccccc12)c1n[nH]c(=S)n1-c1ccc([N+](=O)[O-])cc1 | 92% | 68.4% | 97.1% | 101% | 85% | 95.4% | 73.1% | 95.3% | 92.8% | 106% | 40.4% | 117% | 104% | 100% | 63.3% | 58.5% | 67.4% | 
Cn1c2ccccc2c2c3c(c4c5cc(Br)ccc5n(C)c4c21)C(=O)N(O)C3=O | 18.6% | 10.8% | 24.8% | 92.6% | 53.7% | 3.4% (active) | 21.5% | 6.42% (active) | 61.9% | 6.86% (active) |  | 41.2% | 22.8% | 18% | 10.7% |  | 34.1% | 4.46% (active)
C=C1C(=O)O[C@H]2[C@H]1CC/C(COC(=O)C(=O)c1c[nH]c3ccc(Cl)cc13)=C\CC[C@@]1(C)O[C@@H]21 | 1.13% (active) | -39.1% (active) | -30.3% (active) | -36.6% (active) | -89.3% (active) | 26.2% | -81% (active) | -95% (active) | -14.2% (active) | -20% (active) | -44.9% (active) | -87.2% (active) | -96.4% (active) | -75.5% (active) | -32.5% (active) | -75.9% (active) | -72.8% (active) | 
CCOC(=O)CC1CSC(N/N=C/c2ccc(F)c(Br)c2)=N1 (centres undefined) | 87.7% | 104% | 114% | 95.1% | 89.1% | 95.3% | 117% | 99.3% | 112% | 103% |  | 110% | 108% | 102% | 96.1% | 105% | 93.2% | 88.5%
CS(=O)/C(C#N)=C\C=C\c1cccc(Cl)c1 (centres undefined) | 6.39% (active) | 2.54% (active) | 26.3% | 34.1% | 34.7% | 43.7% | 23.4% | 10.6% | 43.2% | -44.1% (active) |  | 9.95% (active) | 5.01% (active) | 14.9% | 12.9% |  | 12.5% | -28.1% (active)
CC(=O)Nc1sc2c(c1-c1nc3ccccc3s1)CNC2 | 6% (active) | 19.1% | 23.4% | 41.8% | 33.4% | 15.9% | 13.5% | 36.3% | 51.3% | 23.2% |  | 58.1% | 29.7% | 18.8% | 5.45% (active) | 33.6% | 22.8% | 18.8%
Cc1c2cnccc2c(C)c2c1c1cc(CO)ccc1n2C | 8.41% (active) | -20.5% (active) | -13.8% (active) | -27.5% (active) | -56.2% (active) | -43.1% (active) | -36.4% (active) | -33.7% (active) | -13.1% (active) | -24.6% (active) |  | -61.6% (active) | -81.2% (active) | 2.39% (active) | -13.9% (active) | -65.4% (active) | 1.94% (active) | -7.64% (active)
O=C1CCC(C(=O)N/N=C/c2cc(F)ccc2F)N1 (centres undefined) | 109% | 103% | 101% | 106% | 97.6% | 108% | 102% | 102% | 99.1% | 106% |  | 103% | 100% | 106% | 93.4% | 107% | 104% | 103%
CN(C)Cc1ccc(NC(=O)c2cncc(C#Cc3cnc(N)c4ncccc34)c2)cc1C(F)(F)F | -4.79% (active) | -40.4% (active) | -32.8% (active) | -84.8% (active) | -60.1% (active) | 105% | 70.8% | 102% | 70.5% | 72.4% |  | 102% | -75.1% (active) | -78.7% (active) | -72.4% (active) | 3.86% (active) | -40.4% (active) | 47.7%
CN1c2ccccc2S(=O)(=O)n2c(SCC(=O)Nc3nc4ccc(F)cc4s3)nnc21 | 59.8% | 70.1% | 97.4% | 113% | 112% | 112% | -22.6% (active) | 124% | 80.4% | 89.7% |  | 122% | 117% | 107% | 88.2% | 128% | 97.7% | 110%
COc1cc2c(c(OC)c1OC)C(=O)CC(c1cccc(C(=O)Nc3ccccc3Br)c1)O2 (centres undefined) | 64% | 68.7% | 91.8% | 96.5% | 70.6% | 95.4% | 91.6% | 97.6% | 103% | 88.8% | 55.4% | 78.8% | 83.9% | 99.3% | 68.9% | 95% | 93.5% | 
C=C1C(=O)O[C@H]2[C@H]1CC/C(COC(=O)/C=C\C(=O)NCc1ccc(Cn3c(=O)sn(CCCCl)c3=O)cc1)=C\CC[C@@]1(C)O[C@@H]21 | 66.5% | 44.9% | 79.9% | 82.2% | 74.9% | 97.4% | 58.6% | 37.4% | 88.8% | 93.7% | 61.5% | 88.2% | 52.8% | 22.1% | 41.8% | 100% | 99.4% | 
Nc1nc2ccccc2c2c(=O)c3cc(Cl)ccc3sc12 | 94.8% | 102% | 99.2% | 97.9% | 87.9% | 79.8% | 90.2% | -22.8% (active) | 100% | 108% | 45.3% | 105% | 101% | 117% | 27.2% | 97.5% | 12.9% | 
Cc1cc2oc(/C=C/c3ccccc3)cc(=O)c2c(C)c1Cl | 78.3% | 94% | 100% | 104% | 99% | 96.3% | 109% | 108% | 119% | 97.8% |  | 101% | 95.9% | 100% | 98% | 106% | 109% | 105%
N[C@@H]1CCC[C@H]1NCCCCN1C(=O)c2cccc3cc([N+](=O)[O-])cc(c23)C1=O | 4.54% (active) | 41.4% | 32.5% | 72.5% | 36.6% | 34% | 25.6% | 45.6% | 64.7% | 73.4% |  | 69.7% | 43.4% | 23.8% | 17.2% | 48% | 33.1% | 11.3%
c1ccc2cc(Cn3cc(CSc4nc5ccccc5s4)nn3)ccc2c1 | 103% | 95.7% | 90.7% | 99.7% | 98.1% | 93.3% | 93.9% | 103% | 87.1% | 96.9% | 80.8% | 96.3% | 105% | 94.5% | 91.7% | 102% | 100% | 
COc1cc(C[C@H]2COc3cc(O)cc(O)c3C2=O)ccc1O | 19% | 18.2% | 28.1% | 101% | 63.1% | 29.2% | 41.3% | 14.1% | 13.7% | 20.9% |  | 27.8% | -22.5% (active) | 23.1% | 22.6% | 88.2% | 24.7% | 12.6%
CC1(C)N=C(N)N=C(N)N1c1cc(Cl)ccc1Cl | 67% | 107% | 85.5% | 59.2% | 96.4% | 97.2% | 68.4% | 115% | 101% | 67.8% | 95.2% | 85.2% | 108% | 42.2% | 65.7% | 94.8% | 94% | 

— PubChem BioAssay (NCI)
